Autophagy HCS: autophagy modulation, high-content screen | MEF GFP-LC3 puncta imaging; test concentration mostly 10 µM | calls only at 10 µM (by protocol) | 190,000 tested, 0.98% active | AID 463193;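 active = percentage of spot-positive cells more than 3 SD above its plate mean, without a fluorescence outlier flag or 80% toxicity; inconclusive = no clear call, values can overlap the other calls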;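 note: spot-positive cell cutoff set from DMSO-treated cells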
Insulin prom inh: TRM-6 insulin promoter activity inhibition | 130,000 tested, 0.9% active | TRM-6 cells (human fetal islet line), insulin promoter-eGFP reporter, imaging; reporter expression induced with tamoxifen | AID 1273 | inhibition, % at 2 µM;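 active = inhibition above the mean plus 3 SD, with well images judged a real hit on visual review, cut at about 60% in these data, passing the limit was not always enough; inconclusive = inhibition over the cutoff but images rejected on review; inactive = inhibition not above the cutoff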
Efa HMGR inh: blocks class II HMG-CoA reductase of Enterococcus faecalis | AID 1066 | purified E. faecalis HMGR, NADPH absorbance 340 nm kinetic | 190,000 tested, 0.41% active | inhibition, % at 10 µM;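 active = inhibition above a set limit, the median over all tested compounds plus 3 SD, cut at about 9.5% in these data; inconclusive = no clear call, values can overlap the other calls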;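 note: enzyme runs in reverse so mevalonate oxidation gives rising NADPH absorbance; 0% = complete reaction with DMSO and 100% = background rate lacking mevalonate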
Insulin prom up: MIN6 insulin promoter up-regulation. MIN6 insulin promoter-GFP reporter, high-content imaging; hits give high values. z-score at 5 µM. 190,000 tested, 0.3% active;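 active = z-score above 3 at 5 µM with at least 500 cells counted in the well; inconclusive = wells under 500 cells, flagged as cytotoxic or low count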
Numbers without * were called inactive; i = inactive; ? = inconclusive; . = no result given; + = active, no number. Only some compounds are listed: those with a hit (about 1.9% of all), similar ones and a draw of the others.

SMILES	Autophagy HCS	Insulin prom inh	Efa HMGR inh	Insulin prom up
CC[C@H](C)[C@H](NC(N)=O)C(=O)NCCc1ccc(OC)c(OC)c1	i	.	-9	0.84
Cc1cc(C(=O)NCCCN(C)C)c2ccccc2n1	i	78*	-11	-0.23
COC(=O)c1c[nH]n2c(=O)c(Cl)c(C)nc12	i	-17	-2	-0.26
CCC(OC(=O)c1cccs1)C(=O)NCc1ccc2c(c1)OCO2 (configuration not stated)	i	-43	-10	0.29
N#CC(c1ccc(Cl)cc1)c1ccc2c(C(F)(F)F)cc(C(F)(F)F)nc2n1 (configuration not stated)	+	-41	2	.
CC1(C)CC(=O)C2=C(C1)N(c1ccc(Cl)cc1)C(=O)C2(O)C(F)(F)F (configuration not stated)	i	19	-4	0.08
CCOC(=O)c1ccc(NC2=CC(=O)CC(c3ccco3)C2)cc1 (configuration not stated)	i	.	0	-0.22
COc1ccc(CNC(=O)/C=C/c2ccco2)cc1OC	i	71*	-3	.
COc1ccc(CN2CCN(C(=O)C3CCC(CNS(=O)(=O)c4ccccc4)CC3)CC2)c(OC)c1OC (configuration not stated)	i	9	-3	-0.33
COc1cccc(/C=N/NC(=S)Nc2cccc(S(=O)(=O)N(C)C)c2)c1	.	.	.	-0.12
CS(=O)(=O)NCCCNc1c(Cl)cccc1[N+](=O)[O-]	i	74*	-4	0.36
COc1ccccc1CCN=C(N)NS(=O)(=O)c1ccc(C)cc1	+	.	-4	.
Nc1ncc(Br)cc1N=Cc1ccccc1	i	76*	-2	-0.38
CC(C)(C)C1=CC=C(C(C)(C)C)C(=O)C1=O	.	.	.	-0.14
CCOC(=O)c1c(NC(=O)CC2Sc3ccc(C(F)(F)F)cc3NC2=O)sc(C)c1C (configuration not stated)	i	.	-4	0.78
COc1ccc(C(=O)NN2CC(O)=C(c3nc4ccccc4n3C)C2=N)cc1OC	i	-47	1	-0.29
S=C(Nc1ccccc1)N1CCN(c2ccc(N3CCOCC3)nn2)CC1	i	75*	-4	-0.4
COCCOC(=O)c1c(NC(=O)CN2CCOCC2)sc(C(N)=O)c1C	i	.	17*	-0.82
CCCc1[nH]nc2c1C(CCC)C(C#N)=C(N)O2 (configuration not stated)	i	.	11*	-0.23
O=C(O)c1ccc(CNC(=O)c2ccc(C(F)(F)F)cc2)cc1	i	73*	0	-1.2
O=C(O)c1ccccc1CSc1ccccn1	i	-18	-2	-0.16
CCOc1ccc(-n2cc(-c3ccccc3)c3c(N4CCOCC4)ncnc32)cc1	+	-20	1	-1.1
COc1cccc(/C(O)=C/c2nc3ccc(C(=O)NCCc4ccc(Cl)cc4)cc3[nH]c2=O)c1	+	-130	-7	0.95
CCCCC(=O)Nc1nnc(C2=COCCO2)o1	i	.	18*	-0.45
Cc1ccc(-n2sc3ccccc3c2=O)cc1S(=O)(=O)N1CCCCC1	i	75*	0	-0.44
SMILES	Autophagy HCS	Insulin prom inh	Efa HMGR inh	Insulin prom up
CC(=O)Nc1c(C)ccc2nsnc12	i	36	0	0.92
COc1ccc(C(=O)NCC2CCCO2)cc1OC (configuration not stated)	.	.	.	-0.27
c1ccc(COc2ccc(OCCCCN3CCCCC3)cc2)cc1	+	.	3	-1.9
Cc1cc(C)cc(-n2c3nc4ccccc4nc3c3c(=O)n(Cc4ccco4)cnc32)c1	i	-19	17*	-1.2
CC(C)COc1ccc(C/C(N)=N/n2cnnc2)cc1	i	.	-4	-0.98
S=C1NCCc2ccc(Cl)cc2C1c1ccccc1 (configuration not stated)	i	-55	17*	.
COc1ccc(NC(=O)c2ccccc2SC)cc1	i	-13	9.6*	.
Cc1ccc(OCC(=O)Nc2ccc(Cl)cc2)c(-n2nc3ccccc3n2)c1	+	12	-7	-0.88
CCOC(=O)Cn1c2ccc(OC)cc2c2nc3ccccc3nc21	+	55	-5	-0.51
COc1cc2c(cc1NC(=O)CN1CCN(S(=O)(=O)c3ccccc3F)CC1)oc1ccccc12	i	-37	-2	3.6*
CCN(CC)CCCNc1oc(-c2cccc(Cl)c2)nc1C#N	+	14	-3	-0.9
O=C(NCC1CCCO1)C(c1cccs1)N(C(=O)c1ccc(CN2CCOCC2)o1)c1ccc(Cl)cc1 (configuration not stated)	i	-15	-4	0.01
CCOc1ccccc1N1CC(O)=C(c2nc3ccccc3s2)C1=N	+	-146	0	-3.9
O=C(NCCc1ccccc1)C1CCC(CNS(=O)(=O)c2cccc3cccnc23)CC1 (configuration not stated)	.	.	.	-0.42
Cc1cccc(NC(=O)CCN2C(=O)C3C4C=CC(C4)C3C2=O)n1 (configuration not stated)	i	38	1	0.55
Cc1ccc(S(=O)(=O)c2c(C)nn(C(C)(C)C)c2OC(=O)C2CCCC2)cc1	i	82*	0	-0.07
CCC(=O)N/C(N)=N/c1nc(C)c2cc(OC)ccc2n1	i	80*	-5	0.01
Cn1cc(S(=O)(=O)NCc2ccc(Cl)cc2)c(=O)n(C)c1=O	.	.	.	0.56
CN(C[C@@H](Cc1cccc2ccccc12)N(C[C@H](Cc1ccccc1)N(CCc1ccccc1)N=O)N=O)N=O	i	.	12*	-1.8
CCOC(=O)c1c(NC(=O)CSc2nnc(C)s2)sc2c1CCC(CC)C2 (configuration not stated)	i	-3	14*	.
CCCn1c(=O)n(C)c(=O)c2c(SCC(=O)NC34CC5CC(CC(C5)C3)C4)nc(CC(C)C)nc21	i	14	-3	0.04
CC(NC(=O)C1CCCN1S(=O)(=O)c1ccc2c(c1)n(C)c(=O)c(=O)n2C)c1ccccc1 (configuration not stated)	.	.	.	-0.24
O=c1[nH]c(CN2CCN(S(=O)(=O)c3ccccc3C(F)(F)F)CC2)nc2sc3c(c12)CCCC3	i	3	-5	0.27
Cc1cccc(C)c1NC(=O)Cn1nnnc1N	i	0	13*	0.27
O=C(c1cc(COc2ccc(F)cc2F)on1)N1CCCC(c2ccccc2)C1 (configuration not stated)	i	.	-1	0.1
SMILES	Autophagy HCS	Insulin prom inh	Efa HMGR inh	Insulin prom up
CC(=O)Nc1ccc(NC(=O)Cc2ccc(S(=O)(=O)N3CCCCC3)s2)cc1	i	80*	-7	.
O=C(c1ccccc1)c1ccc2nc[nH]c2c1	i	95*	-1	0.02
O=S(=O)(c1ccc(N2CCOCC2)nc1)N(Cc1ccccn1)Cc1ccccn1	.	.	.	-0.09
COc1ccccc1N1CCN(S(=O)(=O)Cc2ccccc2Cl)CC1	i	89*	1	0.23
O=S(CC1CC1(Cl)Cl)CC1CC1(Cl)Cl (configuration not stated)	+	7	-2	0.11
Cc1cc(C)nc(NC2=NCCN2C(=S)Nc2ccc(C)c(C)c2)n1	.	.	.	0.19
O=C(NCCN1CCOCC1)c1cc2cc(Cl)cc(Cl)c2oc1=O	i	14	.	.
COc1cc(C2C(C#N)=C(N)Oc3cc(O)ccc32)cc(OC)c1OC (configuration not stated)	+	-47	-5	.
COc1cc(Nc2ncnc(N)n2)cc(OC)c1OC	.	.	.	-0.65
CC(=O)N/C(=C\c1cccs1)C(=O)O	i	-55	-9	-0.61
O=c1[nH]c(/C=C2\C=Nc3ccccc32)c(O)n1Cc1ccccc1F	+	.	-10	1.1
Cc1cc(NC(=O)COc2cccc(Oc3ccccc3)c2)no1	+	4	0	0.34
O=C(Nc1nnc(SCC(=O)N2CCCCC2)s1)C1CCCCC1	i	73*	1	.
CCN1CCCC1CNC(=O)c1cc2c(-c3cccc(OC)c3)nn(C)c2s1 (configuration not stated)	i	15	3	-0.87

Source: PubChem BioAssay (several laboratories)
